We go through 15 molecules from PubChem BioAssay (NCATS).

The structures appear in SMILES notation. “And” between values parts separate entries of the source, which are not always exact repeats. Equal entries are not always repeated. Results filed as inconclusive are left out. Some compounds were tested as several samples or in several runs, with calls that do not always agree. Values without a mark were called inactive. The source made the active and inactive calls. Calls come from the whole dose curve; as a rule, active = well fitted curve in the direction sought with a large enough effect; inconclusive = small, poorly fitted or top-dose-only effect, or another doubt; inactive = no such curve, though single readings can be large; an effect the other way counts as inactive or inconclusive.

One test deals with Hek293T. As to the kind of experiment: Primary qHTS to identify gynecologic anti-cancer compounds using libraries of approved drugs and bioactive compounds (AID 1345084). Note: nearly all actives have a fitted effect of over 55% in size. The settings on record: Gynecologic cancer cell panel viability, ATPlite luminescence, 48 h, control line for the selectivity index; series mostly up to 57.5 µM. The gist of the method:
(§1)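 ATP-based viability (ATPlite), 1,000 cells/well, 16 h pre-incubation, 48 h compound at 37 C, 5% CO2, 15 min RT before read.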

The next test has as its system JEG-3. The test is described as above. To be noted: Gynecologic cancer cell panel viability, ATPlite luminescence, 48 h; series mostly up to 57.5 µM. Summed up:
as §1
In general terms: Cellular ATP, detected with luciferase, serves as a proxy for viable cell number.

Another test relates to OV90. Described as above. To be noted: Gynecologic cancer cell panel viability, ATPlite luminescence, 48 h; series mostly up to 57.5 µM. The gist of the method: as §1
The test system of another test is PA-1. Described as above. To be noted: Gynecologic cancer cell panel viability, ATPlite luminescence, 48 h; series mostly up to 57.5 µM. The gist of the method: as §1
The test system of another test is SKOV3. Described as above. To be noted: Gynecologic cancer cell panel viability, ATPlite luminescence, 48 h; series mostly up to 57.5 µM. Summed up:
as §1

The subject of a further test is Tov-21-G. Described as above. To be noted: Gynecologic cancer cell panel viability, ATPlite luminescence, 48 h; series mostly up to 57.5 µM. The gist of the method:
as §1

The next test has as its system Tov112D. Described as above. To be noted: Gynecologic cancer cell panel viability, ATPlite luminescence, 48 h; series mostly up to 57.5 µM. The gist of the method:
as §1

Test [1] is described as follows: Drug repurposing screens with cells derived from glioblastoma tumor samples (AID 1345199). Note: nearly all actives have a fitted effect of over 40% in size. The settings on record: GBM patient neurospheres viability, ATP luminescence, 48 h. The gist of the method: (§2)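 Primary testing used CD133+ neurospheres from four GBM patients, seven concentrations, 48 h exposure and ATP-based viability; confirmation added three slower-growing patient lines.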

The subject of another test is astro. The description is as above. To be noted: viability, ATP luminescence, 48 h; series mostly up to 45.9 µM. Summed up: as §2
Where [2] appears, read: at 45.9 µM (top of the series), tumour line B.
Where [3] appears, read: at 45.9 µM (top of the series), tumour line D.
The mark [4] stands for this setting: at 46.1 µM (top of the series), tumour line C.
The mark [5] stands for this setting: at 46 µM (top of the series), tumour line A.
% is set by controls: 0 for no effect and ±100 for the full control effect; potency is the fitted concentration of half-maximal effect.

As for `C[C@@H](O)[C@H]1C(=O)N2C(C(=O)O)=C([C@H]3CCCO3)S[C@H]12`, the Potency result in the test with Hek293T, in the test with JEG-3, in the test with OV90, in the test with PA-1, in the test with SKOV3 and in the test on Tov-21-G was “inactive” throughout. Moreover, in the test on Tov112D, the Potency entry is “inactive”. The activity, negative = cell killing was -7.31% in test [1] (setting [2]), -12.1% in test [1] (setting [3]) and -5.94% in [1] (setting [4]).
As for `CCOC(=O)[C@H](CCc1ccccc1)N[C@@H](C)C(=O)N1[C@H](C(=O)O)C[C@@H]2CCC[C@@H]21`, the Potency result in the test on Hek293T, in the test with JEG-3, with OV90, in the test with PA-1, in the test on SKOV3 and in the test with Tov-21-G was “inactive” each time. The Potency result with Tov112D is “inactive”. Further, the activity, negative = cell killing in test [1] (setting [2]) is -17.1%; in [1] (setting [3]) it was 6.01%; in test [1] (setting [4]) it was -13.2%.
On to `CN1CCN(c2cc3c(cc2F)c(=O)c(C(=O)O)cn3-c2ccc(F)cc2)CC1`, for which the Potency entry in the test with Hek293T, in the test on JEG-3, in the test on OV90, with PA-1, with SKOV3 and with Tov-21-G was “inactive” in each case. For the same molecule, the Potency result in the test on Tov112D was “inactive”. The activity, negative = cell killing in test [1] (setting [2]) is -7.1%; in test [1] (setting [3]) it was -1.79%; in [1] (setting [5]), -26.7%; in [1] (setting [4]) it was 5.61%.
For the molecule `COc1cc(C(=O)NCc2ccc(OCCN(C)C)cc2)cc(OC)c1OC`, the Potency entry in the test with Hek293T, with JEG-3, in the test on OV90, in the test with PA-1, with SKOV3 and in the test on Tov-21-G was “inactive” each time. Further, the Potency entry with Tov112D and in the test with astro was “inactive” in each case. The activity, negative = cell killing is -15.6% in [1] (at 20 µM (top of the series), tumour line C); -6.09% in test [1] (at 21.2 µM (top of the series), tumour line B); -9.89% in [1] (at 21.2 µM (top of the series), tumour line D); -23.1% in [1] (at 21.3 µM (top of the series), tumour line A).
Take `N/C(=N\N=C\c1ccc(Cl)cc1)N/N=C/c1ccc(Cl)cc1`: the Potency entry in the test on Hek293T, in the test with JEG-3, in the test on OV90, in the test with PA-1, in the test with Tov-21-G and with Tov112D was “inactive” in each case. The Potency with SKOV3 is 31.6 µM (active).
`CCN[C@@H]1C[C@H](N)[C@@H](OC2OC(CN)=CCC2N)[C@H](O)[C@H]1O[C@H]1OC[C@](C)(O)[C@H](NC)[C@H]1O` (stereo partly drawn): the activity change, negative = cytotoxicity was 3.5% [at 0.462 µM] with Hek293T; 13.2% [at 0.462 µM] in the test with JEG-3; -4.98% [at 0.462 µM] in the test with OV90; 0.807% [at 0.462 µM] in the test on PA-1; -8.65% [at 0.462 µM] in the test on SKOV3; 7.74% [at 0.462 µM] in the test on Tov-21-G. For the same molecule, in the test on Tov112D, the activity change, negative = cytotoxicity was -3.87% [at 0.462 µM]. Further, the activity, negative = cell killing in [1] (setting [2]) was -4.35%; in [1] (setting [3]) it was 14.1%; in [1] (setting [5]), -22.3%; in [1] (setting [4]) it was -13.2%. For the same molecule, the Potency entry in the test with astro is “inactive”.
On to `CN(Cc1ccc(C(C)(C)C)cc1)Cc1cccc2ccccc12`, for which the Potency entry in the test on Hek293T, in the test on JEG-3, with OV90, with PA-1, in the test on SKOV3 and in the test on Tov-21-G was “inactive” each time. The Potency result in the test with Tov112D and in the test on astro was “inactive” in each case. Further, the activity, negative = cell killing was -23.3% in test [1] (setting [2]); -13.6% and -21.7% in [1] (setting [4]). Besides, the Potency in test [1] (tumour line A) is 22.4 µM (active); in test [1] (tumour line B) it was 12.6 µM (active); in [1] (tumour line D) it was 22.4 µM (active).
`Cc1ncc(CO)c(C=O)c1O`: the Potency result in the test on Hek293T, with JEG-3, in the test on OV90, with PA-1, in the test with SKOV3 and in the test on Tov-21-G was “inactive” in each case. Further, the Potency entry in the test on Tov112D and with astro was “inactive” each time. Moreover, the activity, negative = cell killing is 6.81% in test [1] (setting [2]), -6.02% in test [1] (setting [3]), -26.4% in test [1] (setting [5]) and 7.46% in [1] (setting [4]).
As to `COc1ccc(/C=N/NC(=O)c2ccncc2)cc1OC`, the Potency entry with Hek293T, with JEG-3, with OV90, with PA-1, in the test on SKOV3 and in the test on Tov-21-G was “inactive” each time. Besides, in the test on Tov112D, the Potency result was “inactive”. Besides, the activity, negative = cell killing in [1] (setting [2]) was -3.24%; in test [1] (setting [3]), -6.28%; in test [1] (setting [4]) it was -25%.
As to `Cc1cc(-c2ccccc2)nnc1NCCN1CCOCC1`, the Potency entry in the test on Hek293T, in the test on JEG-3, in the test with OV90, with PA-1, with SKOV3 and in the test on Tov-21-G was “inactive” throughout. Moreover, the Potency entry in the test on Tov112D is “inactive”. In addition, the activity, negative = cell killing in [1] (setting [2]) is -18.6%; in test [1] (setting [3]), -4.44%; in test [1] (setting [4]) it was -11.7%. Further, in test [1] (tumour line A), the Potency was 12.6 µM (active).
For the molecule `CC(=O)Nc1ccc(OCC(O)CNC(C)C)cc1` (stereo not drawn), the Potency result with Hek293T, in the test on JEG-3, with OV90, with PA-1, with SKOV3 and with Tov-21-G was “inactive” in each case. In addition, the Potency result with Tov112D and in the test with astro was “inactive” throughout. The activity, negative = cell killing in test [1] (setting [2]) is -1.74%; in test [1] (setting [3]) it was -7.95%; in test [1] (setting [5]), -46.4%; in [1] (setting [4]) it was -12.1%.
As for `COc1ccc(CN(CCN(C)C)c2ncccn2)cc1`, the Potency result with Hek293T, in the test on JEG-3, with OV90, with PA-1, with SKOV3 and in the test on Tov-21-G was “inactive” in each case. Moreover, in the test on Tov112D, the Potency result was “inactive”. Further, the activity, negative = cell killing in [1] (setting [2]) is -6.69%; in test [1] (setting [4]) it was -7.28%.
Turning to `N#CCC(=O)NN`, the Potency entry with Hek293T, with JEG-3, with OV90, in the test on PA-1, in the test on SKOV3 and in the test on Tov-21-G was “inactive” in each case. Moreover, the Potency entry in the test on Tov112D and in the test with astro was “inactive” in each case. Also, the activity, negative = cell killing was -9.6% in test [1] (setting [2]), -5.43% in test [1] (setting [3]), -40.8% in test [1] (setting [5]) and -7.01% in test [1] (setting [4]).
As for `O=S(c1cc(Cl)cc(Cl)c1O)c1cc(Cl)cc(Cl)c1O`, the Potency entry in the test with Hek293T, in the test with JEG-3, in the test on OV90, with PA-1, in the test with SKOV3 and in the test on Tov-21-G was “inactive” throughout. Besides, the Potency entry in the test with Tov112D is “inactive”. Also, the activity, negative = cell killing in [1] (setting [2]) is -23.8%; in test [1] (setting [3]), -25%; in test [1] (setting [4]) it was -26.7%. Further, the Potency in test [1] (tumour line A) is 28.2 µM (active).
Consider `Cc1cc(NS(=O)(=O)c2ccc(N)cc2)nc(C)n1`, for which the Potency entry in the test with Hek293T, in the test on JEG-3, in the test with OV90, in the test with PA-1, in the test with SKOV3 and with Tov-21-G was “inactive” each time. In the test on Tov112D, the Potency entry is “inactive”. For the same molecule, the activity, negative = cell killing in test [1] (setting [2]) is -14.8%; in test [1] (setting [3]), -16.4%; in [1] (setting [5]) it was -27.1%; in test [1] (setting [4]), -10.5%.
